PubChem BioAssay (EPA / NIEHS)
Records with an inconclusive call do not appear. Active and inactive are the calls of the source. How the source made its calls: active means hit-call score of the fitted dose curve at least 0.9, where 1 is the maximum; inconclusive means response in the unintended direction; inactive means score below 0.9.

Biological target: chimpanzee Androgen Receptor (AR), AR (gene 747460) (UniProt O97775)
Test: NVS_NR_cAR: NovaScreen (NVS) Nuclear Receptor Binding Assay for chimpanzee Androgen Receptor (AR) (AID 2283346);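 further: radioligand displacement from AR measured by scintillation counting in a cell-free assay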
How it was run: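 Cell-free radioligand displacement using receptor protein extracted from Sf9/Sf21 cells; bound radioligand measured by scintillation counting 72 hours after chemical dosing. Loss of signal versus DMSO baseline indicates binding; primary screen single-concentration in duplicate at 25 uM, actives followed in concentration series.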

Chain of chimpanzee Androgen Receptor (AR), AR (gene 747460) (O97775 whole entry, looked up): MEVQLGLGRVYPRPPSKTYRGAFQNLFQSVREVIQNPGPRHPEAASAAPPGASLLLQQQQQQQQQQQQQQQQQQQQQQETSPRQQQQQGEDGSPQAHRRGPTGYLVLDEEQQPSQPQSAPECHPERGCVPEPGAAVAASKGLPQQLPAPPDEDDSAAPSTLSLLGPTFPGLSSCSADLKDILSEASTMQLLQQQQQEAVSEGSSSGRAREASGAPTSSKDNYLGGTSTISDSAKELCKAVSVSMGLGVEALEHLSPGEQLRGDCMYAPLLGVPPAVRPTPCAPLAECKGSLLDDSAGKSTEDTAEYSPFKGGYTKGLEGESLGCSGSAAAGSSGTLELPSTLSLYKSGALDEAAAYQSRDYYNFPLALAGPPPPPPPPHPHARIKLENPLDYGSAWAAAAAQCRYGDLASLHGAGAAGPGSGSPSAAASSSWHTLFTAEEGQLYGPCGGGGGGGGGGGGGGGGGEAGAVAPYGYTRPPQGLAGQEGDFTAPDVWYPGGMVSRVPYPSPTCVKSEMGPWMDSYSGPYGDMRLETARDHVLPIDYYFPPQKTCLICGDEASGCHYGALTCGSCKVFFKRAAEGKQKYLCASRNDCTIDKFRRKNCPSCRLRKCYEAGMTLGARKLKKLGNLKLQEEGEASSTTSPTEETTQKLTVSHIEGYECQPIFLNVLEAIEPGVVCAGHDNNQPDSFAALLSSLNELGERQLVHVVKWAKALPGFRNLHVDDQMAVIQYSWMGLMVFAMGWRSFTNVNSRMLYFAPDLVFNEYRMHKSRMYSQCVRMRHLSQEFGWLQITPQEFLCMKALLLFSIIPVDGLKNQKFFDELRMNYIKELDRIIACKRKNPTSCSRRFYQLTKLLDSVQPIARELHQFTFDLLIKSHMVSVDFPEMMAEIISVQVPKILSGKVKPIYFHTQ

| Structure (SMILES) | AC50 | outcome |
| --- | --- | --- |
| BrCc1cccc(Oc2ccccc2)c1 | 25 µM (active) |  |
| OCc1cccc(Oc2ccccc2)c1 | 25 µM (active) |  |
| Nc1ccc(N)c2c1C(=O)c1ccccc1C2=O |  | inactive |
| CCCCCCCCC=CCCCCCCCC1=NCCN1CCO | 35.8 µM (active) |  |
| C=C1CC[C@H](O)C/C1=C/C=C1\CCC[C@]2(C)[C@@H]([C@H](C)/C=C/[C@H](C)C(C)C)CC[C@@H]12 | 28.4 µM (active) |  |
| Nc1ccccc1[N+](=O)[O-] |  | inactive |
| CCOC(=O)c1ccc(N)cc1 |  | inactive |
| CN1CCOCC1 |  | inactive |

Biological target: Estrogen receptor (Homo sapiens) (UniProt P03372)
Sequence (P03372 whole entry, looked up, the tested form may be a part): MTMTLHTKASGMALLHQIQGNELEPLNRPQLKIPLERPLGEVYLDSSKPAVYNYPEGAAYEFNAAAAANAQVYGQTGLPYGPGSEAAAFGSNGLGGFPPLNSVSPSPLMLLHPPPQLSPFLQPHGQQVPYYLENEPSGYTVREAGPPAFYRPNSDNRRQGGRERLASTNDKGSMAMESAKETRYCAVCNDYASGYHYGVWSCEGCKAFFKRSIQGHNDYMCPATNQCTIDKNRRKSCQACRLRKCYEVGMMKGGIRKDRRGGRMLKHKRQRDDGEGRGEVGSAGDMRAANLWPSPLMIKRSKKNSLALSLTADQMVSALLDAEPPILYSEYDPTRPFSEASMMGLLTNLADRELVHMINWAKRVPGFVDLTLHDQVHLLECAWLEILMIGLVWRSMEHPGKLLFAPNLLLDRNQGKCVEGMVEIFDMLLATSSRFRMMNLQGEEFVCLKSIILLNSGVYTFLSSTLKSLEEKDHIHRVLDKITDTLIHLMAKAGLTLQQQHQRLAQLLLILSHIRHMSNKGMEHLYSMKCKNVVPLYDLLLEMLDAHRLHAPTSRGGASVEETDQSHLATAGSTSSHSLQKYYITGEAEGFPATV
Test: OT_ER_ERaERa_1440: Odyssey Thera (OT) 24-hour HEK293T Protein-Complementation Assay for Estrogen Receptor-alpha/-alpha Homodimer (AID 2283349);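 further: hits raise fluorescence above DMSO for agonists and antagonists alike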
How it was run: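 Stably transfected HEK293T; ERα LBD homodimer PCA. 24 h dosing, fluorescence intensity read, gain-of-signal vs DMSO.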

| Structure (SMILES) | outcome |
| --- | --- |
| CC(C)NCC(O)COc1ccc(CC(N)=O)cc1 (configuration not stated) | inactive |
| OCC(O)c1ccccc1 (configuration not stated) | inactive |
| CC(C)CCCCCCc1ccc(OCCOCCO)cc1 | inactive |

Biological target: Estrogen receptor (Homo sapiens) (UniProt P03372)
Test: OT_ER_ERaERa_0480: Odyssey Thera (OT) 8-hour HEK293T Protein-Complementation Assay for Estrogen Receptor-alpha/-alpha Homodimer (AID 2283351);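 further: rise in fluorescence from reassembled reporter fragments on ERα LBD homodimer in nucleus or whole cell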
How it was run: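 Cells were treated for 8 hours, then imaged on a laser scanning plate cytometer. Complementation of reporter fragments fused to the human ERα ligand-binding domain (residues 310-547) in HEK293T gave fluorescence, and gain of signal over vehicle was fitted.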

| Structure (SMILES) | outcome |
| --- | --- |
| CC(C)NCC(O)COc1ccc(CC(N)=O)cc1 (configuration not stated) | inactive |
| OCC(O)c1ccccc1 (configuration not stated) | inactive |
| CC(C)CCCCCCc1ccc(OCCOCCO)cc1 | inactive |

Biological target: Androgen Receptor/SRC-1 Co-activator, AR (gene 367) (UniProt P10275)
Sequence (P10275 whole entry, looked up): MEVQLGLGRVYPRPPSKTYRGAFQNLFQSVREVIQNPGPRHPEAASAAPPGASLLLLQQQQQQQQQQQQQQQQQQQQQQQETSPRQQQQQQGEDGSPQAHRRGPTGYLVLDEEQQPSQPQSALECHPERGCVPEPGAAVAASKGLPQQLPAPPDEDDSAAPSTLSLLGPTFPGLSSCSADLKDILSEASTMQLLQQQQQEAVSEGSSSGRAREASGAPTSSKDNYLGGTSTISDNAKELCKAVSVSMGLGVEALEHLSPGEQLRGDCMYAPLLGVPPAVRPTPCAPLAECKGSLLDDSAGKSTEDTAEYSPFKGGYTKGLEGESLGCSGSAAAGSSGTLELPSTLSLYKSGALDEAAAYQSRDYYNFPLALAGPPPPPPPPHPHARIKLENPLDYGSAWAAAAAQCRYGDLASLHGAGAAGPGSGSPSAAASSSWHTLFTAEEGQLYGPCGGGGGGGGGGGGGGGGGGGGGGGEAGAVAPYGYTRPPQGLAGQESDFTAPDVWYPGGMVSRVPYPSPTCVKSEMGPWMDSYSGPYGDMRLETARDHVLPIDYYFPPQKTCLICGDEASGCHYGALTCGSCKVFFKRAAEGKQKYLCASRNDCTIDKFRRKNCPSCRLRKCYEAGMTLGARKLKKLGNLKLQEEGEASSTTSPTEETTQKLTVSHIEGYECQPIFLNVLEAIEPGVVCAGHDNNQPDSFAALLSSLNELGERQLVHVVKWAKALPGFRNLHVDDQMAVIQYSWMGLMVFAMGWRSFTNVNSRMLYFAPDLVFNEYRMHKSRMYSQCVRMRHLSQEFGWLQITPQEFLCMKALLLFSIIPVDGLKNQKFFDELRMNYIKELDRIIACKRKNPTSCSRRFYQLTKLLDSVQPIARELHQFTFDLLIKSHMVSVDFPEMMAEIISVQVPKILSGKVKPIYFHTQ
Test: OT_AR_ARSRC1_0960: Odyssey Thera (OT) 16-hour HEK293T Protein-Complementation Assay for Androgen Receptor/SRC-1 Co-activator (AID 2283353);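 further: actives raise the signal above DMSO so potency reflects increased AR and SRC-1 complex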
How it was run: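 Stable HEK293T line carries AR and SRC-1 each linked to a Venus fragment; chemicals are applied for 16 h, cells imaged at two wavelengths, and the 488 nm nucleus/cytoplasm ratio is taken as the signal, rising relative to DMSO.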

| Structure (SMILES) | outcome | AC50 |
| --- | --- | --- |
| BrCc1cccc(Oc2ccccc2)c1 | inactive |  |
| OCc1cccc(Oc2ccccc2)c1 | inactive |  |
| Nc1ccc(N)c2c1C(=O)c1ccccc1C2=O |  | 35.3 µM (active) |
| CCCCCCCCSCCO | inactive |  |
| CCOC(=O)[C@@H](C)Oc1ccc(Oc2nc3ccc(Cl)cc3o2)cc1 | inactive |  |
| CCCCCCCCC=CCCCCCCCC1=NCCN1CCO |  | 15.7 µM (active) |
| CCCCC1CCC(O)CC1 (configuration not stated) | inactive |  |
| CC1CCC(C(C)C)C(O)C1 (configuration not stated) | inactive |  |
| CCc1ccc(O)cc1 | inactive |  |
| CC(=O)O[C@@H]1CC2CCC1(C)C2(C)C (some centres not stated) | inactive |  |
| C[C@H]1O[C@@H](O[C@H]2[C@@H](O)C[C@H](O[C@H]3[C@@H](O)C[C@H](O[C@H]4CC[C@@]5(C)[C@H](CC[C@@H]6[C@@H]5C[C@@H](O)[C@]5(C)[C@@H](C7=CC(=O)OC7)CC[C@]65O)C4)O[C@@H]3C)O[C@@H]2C)C[C@H](O)[C@@H]1O |  | 0.118 µM (active) |
| CCc1cc(Cc2cc(CC)cc(C(C)(C)C)c2O)c(O)c(C(C)(C)C)c1 |  | 10.7 µM (active) |
| CCCCCCCCCCCCCC(=O)OCC(O)CO (configuration not stated) | inactive |  |
| CC(=O)O[C@H]1C[C@@H]2CC[C@@]1(C)C2(C)C | inactive |  |
| CC(C)CCCCCCc1ccc(OCCOCCO)cc1 | inactive |  |

Biological target: Androgen Receptor/SRC-1 Co-activator, AR (gene 367) (UniProt P10275)
Test: OT_AR_ARSRC1_0480: Odyssey Thera (OT) 8-hour HEK293T Protein-Complementation Assay for Androgen Receptor/SRC-1 Co-activator (AID 2283354);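 further: hits raise the complementation signal above DMSO so AC50 marks enhancers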
How it was run: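 After 8 h dosing, stably expressing HEK293T cells with split-Venus AR/SRC-1 fusions were imaged (488, 635nm). The 488nm N/C ratio per image gave the endpoint, analysed in the positive direction against DMSO.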

| Structure (SMILES) | outcome | AC50 |
| --- | --- | --- |
| BrCc1cccc(Oc2ccccc2)c1 | inactive |  |
| OCc1cccc(Oc2ccccc2)c1 | inactive |  |
| Nc1ccc(N)c2c1C(=O)c1ccccc1C2=O | inactive |  |
| CCCCCCCCSCCO | inactive |  |
| CCOC(=O)[C@@H](C)Oc1ccc(Oc2nc3ccc(Cl)cc3o2)cc1 | inactive |  |
| CCCCCCCCC=CCCCCCCCC1=NCCN1CCO |  | 23.3 µM (active) |
| CCCCC1CCC(O)CC1 (configuration not stated) | inactive |  |
| CC1CCC(C(C)C)C(O)C1 (configuration not stated) | inactive |  |
| CCc1ccc(O)cc1 | inactive |  |
| C[C@H]1O[C@@H](O[C@H]2[C@@H](O)C[C@H](O[C@H]3[C@@H](O)C[C@H](O[C@H]4CC[C@@]5(C)[C@H](CC[C@@H]6[C@@H]5C[C@@H](O)[C@]5(C)[C@@H](C7=CC(=O)OC7)CC[C@]65O)C4)O[C@@H]3C)O[C@@H]2C)C[C@H](O)[C@@H]1O | inactive |  |
| CCc1cc(Cc2cc(CC)cc(C(C)(C)C)c2O)c(O)c(C(C)(C)C)c1 |  | 15.8 µM (active) |
| CCCCCCCCCCCCCC(=O)OCC(O)CO (configuration not stated) | inactive |  |
| CC(C=O)Cc1ccc(C(C)(C)C)cc1 (configuration not stated) | inactive |  |
